In PubChem BioAssay (NCATS) one finds Potency, activity change, negative = reduced viability and activity change, negative = lower viability data, which are given here for 40 molecules.

Results filed as inconclusive are left out. Where a call stands in place of a potency, no number is given. Calls of active or inactive are those of the source. Calls come from the whole dose curve; tested in HEK293 reporter line.
Note: nearly all actives have a fitted effect of over 80% in size.
Potency is the fitted concentration of half-maximal effect.

The first assay can be described thus: qHTS for Inhibitors of the Functional Ribonucleoprotein Complex (vRNP) of Lassa (LASV) Arenavirus: Viability assay - alamar blue signal for LASV Primary Screen (AID 1347083). The conditions noted are these: cell viability, alamar blue fluorescence (LASV minigenome counter-screen); series mostly up to 57.5 µM.
For `COc1ccc(C[C@H]2c3cc(O)c(OC)cc3CC[N+]2(C)[O-])cc1O` (stereo partly specified), the Potency entry was “inactive”.
In the case of `[3H]C([3H])([3H])C(O)(CCC[C@@H](C)C1CC[C@H]2/C(=C/C=C3/C[C@@H](O)CCC3=C)CCC[C@]12C)C([3H])([3H])[3H]` (stereo partly specified), the Potency result is “inactive”.
In the case of `O=C(Nc1ncc(SCCN2CCCC2)s1)[C@]1(c2ccc(S(=O)(=O)C3CC3)cc2)C[C@@H]1C1CCCCC1`, the Potency result was “inactive”.
`CCCSSCCC`: the Potency entry was “inactive”.
Turning to `C=C(C)C(O)CC/C(C)=C/Cc1c(O)ccc(C(=O)/C=C/c2ccc(O)cc2)c1O` (stereo unspecified), the Potency result is “inactive”.
The same measure, in the same setting: the result for `C[C@@H]1CC[C@]2(C(=O)O[C@@H]3O[C@H](CO)[C@@H](O)[C@H](O)[C@H]3O)CC[C@]3(C)C(=CCC4[C@@]5(C)C[C@@H](O)[C@H](O)[C@@](C)(C(=O)O[C@@H]6[C@H](O)C[C@@]7(C)C(CC[C@]8(C)C7CC=C7[C@H]9[C@](C(=O)O[C@@H]%10O[C@H](CO)[C@@H](O)[C@H](O)[C@H]%10O)(CC[C@@H](C)[C@@]9(C)O)CC[C@]78C)[C@@]6(CO)C(=O)O)C5CC[C@]43C)[C@@H]2[C@]1(C)O` (stereo partly specified) reads “inactive”; that for `Cc1ccc2oc3ccccc3c(=O)c2c1`, “inactive”.
Take `Cc1c(O)c(C)c2c(c1O)C(=O)C[C@@H](c1ccccc1)O2`: the Potency result is “inactive”.
On the same count and under the same terms, the value for `Cc1[nH]c(C=C2C(=O)Nc3ccc(S(=O)(=O)Cc4c(Cl)cccc4Cl)cc32)c(C)c1C(=O)N1CCC[C@H]1CN1CCCC1` was “inactive”; that for `COc1cc(-c2oc3cc(O)cc(O)c3c(=O)c2O[C@@H]2O[C@H](CO)[C@@H](O)[C@H](O)[C@H]2O)cc(OC)c1O` was “inactive”; that for `CC(=O)NC(Cc1cnc[nH]1)C(=O)O` (stereo unspecified) was “inactive”.
Turning to `CC(=O)c1c(O)cccc1O`, the Potency entry was “inactive”.
Take `OC[C@H]1O[C@@H](O[C@H]2[C@@H](O)[C@@](O)(CO)O[C@@H]2CO)[C@H](O)[C@@H](O)[C@@H]1O`: the Potency result was “inactive”.
Turning to `CCCCC/C=C\C=C\C(=O)OCC`, the Potency result is “inactive”.
With `CCCCC/C=C\C/C=C\C[C@H](O)/C=C/C=C\CCCC(=O)O`, the activity change, negative = reduced viability was 15% [at 0.757 µM] (inactive).
Take `CN[C@H]1[C@@H](O)[C@@H]2O[C@@H]3O[C@H](C)CC(=O)[C@]3(O)O[C@@H]2[C@@H](NC)[C@H]1O`: the Potency was 7.69 µM (active).
Still for that read-out and setting: the value for `CC(=O)OCC(=O)[C@@]1(O)CC[C@H]2[C@@H]3CCC4=CC(=O)C=C[C@]4(C)[C@@H]3[C@@H](O)C[C@@]21C` was “inactive”; that for `C/C=C1/CN2C3CC1C(CO)(C(=O)OC)C2Cc1c3n(C)c2ccccc12` (stereo unspecified) was “inactive”; that for `O=c1c2c(O)cc(O)cc2oc2c(O)ccc(O[C@H]3O[C@@H](CO)[C@H](O)[C@@H](O)[C@@H]3O)c12` was “inactive”.
On the same count and under the same terms, the result for `CC(C)=CCc1c(O)cc(O)c2c1OC(c1ccc(O)cc1)CC2=O` (stereo unspecified) reads “inactive”.
For the molecule `CCCCC/C=C\C[C@@H]1O[C@H]1/C=C/C(O)C/C=C\CCCC(=O)O` (stereo partly specified), the activity change, negative = reduced viability was 11.9% [at 0.757 µM] (inactive).
As to `CC/C=C\CCOC(=O)C(C)C`, the Potency result is “inactive”.
In the case of `CCCCCCCCCCCCCCCCCC(=O)NCC(COP(=O)([O-])OCC[N+](C)(C)C)OCC` (stereo unspecified), the Potency result was “inactive”.
`COC(=O)c1ccccc1OC`: the Potency result was “inactive”.
In the case of `CC(C)C(=O)OCCc1ccccc1`, the Potency result was “inactive”.
Same read-out and setting: the value for `CC(=O)O[C@@]1(C)C[C@@H](O)[C@]2(O)C=CO[C@@H](O[C@@H]3O[C@H](CO)[C@@H](O)[C@H](O)[C@H]3O)[C@@H]21` was “inactive”.

The nature of the next assay: qHTS for Inhibitors of the Functional Ribonucleoprotein Complex (vRNP) of Lymphocytic Choriomeningitis Arenaviruses (LCMV): Viability assay - alamar blue signal for LCMV Primary Screen (AID 1347085). The conditions noted are these: alamar blue viability counter-screen, LCMV vRNP screen cells; series mostly up to 57.5 µM.
Regarding `CSC(=S)NCc1c[nH]c2ccccc12`, the Potency result was “inactive”.
For `CC1OC(Oc2ccc3ccc(=O)oc3c2-c2c(O)ccc3cc(Oc4ccc5ccc(=O)oc5c4)c(=O)oc23)C(O)C(O)C1O` (stereo unspecified), the Potency result was “inactive”.
For the molecule `CCCCC(C=O)NC(=O)C(CC(C)C)NC(=O)OCc1ccccc1` (stereo unspecified), the Potency entry was “inactive”.
Regarding `COc1c2c(c(OC)c3c1c(=O)c1ccccc1n3C)OCO2`, the Potency result is “inactive”.
For `CC1=CC(=O)OC2CC3OC4C[C@@H](C)C5OC6CC7O[C@]8(C)C/C=C\C9OC%10CC%11OC(CC(C)CO)CC(O)[C@]%11(C)OC%10CC9OC8C[C@]7(C)O[C@]6(C)CCC5OC4C[C@]3(C)OC12` (stereo partly specified), the Potency entry is “inactive”.
Still for that read-out and setting: the value for `CC1=CCC[C@@H]2[C@@](C)(CC/C(C)=C/C(=O)O)[C@H](C)CC[C@@]12C` was “inactive”; that for `C=C[C@]1(C)C=C2C(=O)[C@@]3(O)OC(=O)[C@@]4(CCCC(C)(C)[C@H]34)[C@@]2(O)CC1` was “inactive”; that for `O=C1CCCCCCCCCCCCCCCO1` was “inactive”.
On to `CCCCC[C@H](O)/C=C/C=C/C/C=C\CCCC(=O)O`, for which the activity change, negative = lower viability is 9.71% [at 0.757 µM] (inactive).
Regarding `CC(=O)O[C@]1(C(C)=O)CC[C@@H]2[C@@H]3C[C@H](C)C4=CC(=O)CC[C@]4(C)[C@H]3CC[C@@]21C`, the Potency result was “inactive”.
Same read-out and setting: the result for `COc1cc(=O)n(C)c2c(OCC3OC(C)(C)OC3(C)C)cccc12` (stereo unspecified) reads “inactive”; that for `C=CC(C)(C)O[C@@H]1O[C@H](CO)[C@@H](O)[C@H](O)[C@H]1O`, “inactive”.
With `CC(C)NC[C@@H](C(=O)N1CCN(c2ncnc3c2[C@H](C)C[C@H]3O)CC1)c1ccc(Cl)cc1`, the Potency was 0.485 µM (active).
Turning to `CC1(C)C=Cc2c(c3c(c4c(=O)c(-c5ccc(O)cc5)coc24)OC(C)(C)CC3)O1`, the Potency result was “inactive”.
Take `COc1ccc(C[C@H]2c3cc(O)c(OC)cc3CC[N+]2(C)[O-])cc1O` (stereo partly specified): the Potency result is “inactive”.
As to `[3H]C([3H])([3H])C(O)(CCC[C@@H](C)C1CC[C@H]2/C(=C/C=C3/C[C@@H](O)CCC3=C)CCC[C@]12C)C([3H])([3H])[3H]` (stereo partly specified), the Potency result is “inactive”.
As to `O=C(Nc1ncc(SCCN2CCCC2)s1)[C@]1(c2ccc(S(=O)(=O)C3CC3)cc2)C[C@@H]1C1CCCCC1`, the Potency result was “inactive”.
For the molecule `CCCSSCCC`, the Potency result was “inactive”.
The same measure, in the same setting: the result for `C=C(C)C(O)CC/C(C)=C/Cc1c(O)ccc(C(=O)/C=C/c2ccc(O)cc2)c1O` (stereo unspecified) reads “inactive”; that for `C[C@@H]1CC[C@]2(C(=O)O[C@@H]3O[C@H](CO)[C@@H](O)[C@H](O)[C@H]3O)CC[C@]3(C)C(=CCC4[C@@]5(C)C[C@@H](O)[C@H](O)[C@@](C)(C(=O)O[C@@H]6[C@H](O)C[C@@]7(C)C(CC[C@]8(C)C7CC=C7[C@H]9[C@](C(=O)O[C@@H]%10O[C@H](CO)[C@@H](O)[C@H](O)[C@H]%10O)(CC[C@@H](C)[C@@]9(C)O)CC[C@]78C)[C@@]6(CO)C(=O)O)C5CC[C@]43C)[C@@H]2[C@]1(C)O` (stereo partly specified), “inactive”; that for `Cc1ccc2oc3ccccc3c(=O)c2c1`, “inactive”.
In the case of `Cc1c(O)c(C)c2c(c1O)C(=O)C[C@@H](c1ccccc1)O2`, the Potency result was “inactive”.
As to `Cc1[nH]c(C=C2C(=O)Nc3ccc(S(=O)(=O)Cc4c(Cl)cccc4Cl)cc32)c(C)c1C(=O)N1CCC[C@H]1CN1CCCC1`, the Potency result is “inactive”.
As for `COc1cc(-c2oc3cc(O)cc(O)c3c(=O)c2O[C@@H]2O[C@H](CO)[C@@H](O)[C@H](O)[C@H]2O)cc(OC)c1O`, the Potency entry was “inactive”.
Take `CC(=O)NC(Cc1cnc[nH]1)C(=O)O` (stereo unspecified): the Potency entry is “inactive”.
As to `CC(=O)c1c(O)cccc1O`, the Potency result was “inactive”.
As for `OC[C@H]1O[C@@H](O[C@H]2[C@@H](O)[C@@](O)(CO)O[C@@H]2CO)[C@H](O)[C@@H](O)[C@@H]1O`, the Potency entry was “inactive”.
Turning to `CCCCC/C=C\C=C\C(=O)OCC`, the Potency entry was “inactive”.
As to `CCCCC/C=C\C/C=C\C[C@H](O)/C=C/C=C\CCCC(=O)O`, the activity change, negative = lower viability is 7.12% [at 0.757 µM] (inactive).
`CN[C@H]1[C@@H](O)[C@@H]2O[C@@H]3O[C@H](C)CC(=O)[C@]3(O)O[C@@H]2[C@@H](NC)[C@H]1O`: the Potency is 2.43 µM (active).
Same read-out and setting: the value for `CC(=O)OCC(=O)[C@@]1(O)CC[C@H]2[C@@H]3CCC4=CC(=O)C=C[C@]4(C)[C@@H]3[C@@H](O)C[C@@]21C` was “inactive”; that for `C/C=C1/CN2C3CC1C(CO)(C(=O)OC)C2Cc1c3n(C)c2ccccc12` (stereo unspecified) was “inactive”.
The same measure, in the same setting: the value for `O=c1c2c(O)cc(O)cc2oc2c(O)ccc(O[C@H]3O[C@@H](CO)[C@H](O)[C@@H](O)[C@@H]3O)c12` was “inactive”.
In the case of `CC(C)=CCc1c(O)cc(O)c2c1OC(c1ccc(O)cc1)CC2=O` (stereo unspecified), the Potency entry is “inactive”.
`CCCCC/C=C\C[C@@H]1O[C@H]1/C=C/C(O)C/C=C\CCCC(=O)O` (stereo partly specified): the activity change, negative = lower viability is 4.17% [at 0.757 µM] (inactive).
As to `CC/C=C\CCOC(=O)C(C)C`, the Potency entry was “inactive”.
Regarding `CCCCCCCCCCCCCCCCCC(=O)NCC(COP(=O)([O-])OCC[N+](C)(C)C)OCC` (stereo unspecified), the Potency result is “inactive”.
Consider `COC(=O)c1ccccc1OC`, for which the Potency entry is “inactive”.
Take `CC(C)C(=O)OCCc1ccccc1`: the Potency result is “inactive”.
Regarding `CC(=O)O[C@@]1(C)C[C@@H](O)[C@]2(O)C=CO[C@@H](O[C@@H]3O[C@H](CO)[C@@H](O)[C@H](O)[C@H]3O)[C@@H]21`, the Potency entry was “inactive”.
